Screening data: PubChem BioAssay, National Center for Advancing Translational Sciences (NCATS)
S2 tox – reduces viability in counter-screen for ATXN expression inhibitors; Potency, µM (series often up to 56.7 µM), usual class: cytotoxic; S2 cells (HEK-293 line with an ATXN2-luciferase reporter) viability, CellTiter-Fluor protease fluorescence, 24 h; actives 0.49% (n = 400,000); note: nearly all actives have a fitted effect of over 40% in size
TDP1 cell noCPT – qHTS for Inhibitors of human tyrosyl-DNA phosphodiesterase 1 (TDP1): qHTS in cells in absence of CPT. DT40 Tdp1-/- hTDP1 cells, no CPT, ATP luminescence, 48 h. Potency, µM (titrated, usually from 46.2 µM), for the others: at the highest dose activity change, negative = growth inhibition, most hits filed as inhibitors. actives 15% (n = 420,000). AID 686978, 2013; note: % is set by controls: 0 for no effect and ±100 for the full control effect; nearly all actives have a fitted effect of over 55% in size
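Luminescent ATP content (CellTiter-Glo) served as the growth readout. Knockout chicken DT40 cells expressing human TDP1 were exposed to compounds without camptothecin for a minimum 48 hr at 37 °C.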
ATXN2 expr inh – reduces ATXN2 reporter expression in HEK-293 cells. HEK-293 ATXN2-luciferase reporter, luminescence, 24 h. Potency, µM (titrated, usually from 57 µM), without a hit: top-dose activity change, negative = inhibition, most hits filed as inhibitors. actives 0.72% (n = 360,000); note: % is set by controls: 0 for no effect and ±100 for the full control effect; nearly all actives have a fitted effect of over 55% in size
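qHTS (up to 57 uM final) was run with 24 h compound exposure of reporter cells at 37 °C. Each well was multiplexed: SteadyGlo luminescence measured ATXN2-luciferase expression after a fluorogenic Gly-Phe-AFC viability readout (25 uM final).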
DT40 TDP1 CPT – growth inhibition of DT40 Tdp1-/-;hTDP1 cells with camptothecin (screen for TDP1 inhibitors) | AID 686979 | Potency, µM (titrated, usually from 46.2 µM), without a hit: top-dose activity change, negative = growth inhibition, usual class: inhibitors | chicken DT40 Tdp1-/-;hTDP1 cells + 20 nM CPT, ATP luminescence, 48 h | actives 12% (n = 420,000); note: % is set by controls: 0 for no effect and ±100 for the full control effect; nearly all actives have a fitted effect of over 55% in size
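Chicken DT40 Tdp1-/- cells complemented with human TDP1, 400 cells/well, exposed to compounds plus 20 nM camptothecin for at least 48 h at 37 C; viability read as ATP content by CellTiter-Glo luminescence.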
HepG2 viability – counter-screen for TGF-b inhibitors: cytotoxicity in HepG2 cells; Potency, µM (series often up to 46.1 µM), without a hit: at the top dose activity change, negative = cytotoxicity, hits mostly cytotoxic; actives 0.76% (n = 410,000); AID 588856; HepG2 CAGA-GFP viability, ATP luminescence, 18 h
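CellTiter-Glo luminescence gave cytotoxicity after 18 hours at 37 degrees C. The cells were HepG2 CAGA-GFP in 1% FBS DMEM, stimulated with 500 pg/mL TGF-beta after compound addition. %Activity was normalised to no-cell wells (complete cell-killing) and DMSO (no toxicity), and curves were fitted and classified.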
TGFb inhibitor – TGF-b pathway inhibition; HepG2 CAGA-GFP TGF-b/SMAD3 reporter, GFP fluorescence, 18 h; TGF-beta stimulated, 500 pg/mL final; Potency, µM (top dose mostly 46.1 µM), inactives show at the highest dose activity, negative = inhibition, hits mostly inhibitors; actives 1.2% (n = 410,000); note: % is set by controls: 0 for no effect and ±100 for the full control effect; nearly all actives have a fitted effect of over 65% in size
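Smad-responsive CAGA-GFP expression was quantified in HEPG2 cells exposed to compounds and 500 pg/mL final TGF-beta for 18 h at 37 degrees C; unstimulated wells defined full inhibition.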
* hit, by the source's call. This is a sample that favours compounds with a hit; in the whole collection about 17% have one here. Calls come from the whole dose curve; as a rule, active = well fitted curve in the direction sought with a large enough effect; inconclusive = small, poorly fitted or top-dose-only effect, or another doubt; inactive = no such curve, though single readings can be large; an effect the other way counts as inactive or inconclusive. Potency is the fitted concentration of half-maximal effect.

For Cn1c(=O)c2c(ncn2Cc2ccccc2)n(C)c1=O the results were S2 tox inactive, TDP1 cell noCPT -29%, ATXN2 expr inh 3%, DT40 TDP1 CPT inconclusive, HepG2 viability 3% and TGFb inhibitor 4%.
For CC(C)(C)OC[C@H](NC(=O)c1[nH]cnc1C(=O)Nc1ccccc1F)C(=O)OC(C)(C)C the results were TDP1 cell noCPT 21µM*, ATXN2 expr inh inconclusive, DT40 TDP1 CPT 21µM*, HepG2 viability 20µM* and TGFb inhibitor inconclusive.
For CCOc1ccc(C2=Nc3ccc(Br)cc3C(c3ccc(N4CCOCC4)cc3)=NN2)cc1 the results were S2 tox inactive, TDP1 cell noCPT 15µM*, ATXN2 expr inh 76%, DT40 TDP1 CPT inconclusive, HepG2 viability -4% and TGFb inhibitor -4%.
For CC(C)(C)OC(=O)N1CCC(c2c(C(=O)NCc3cccc(Cl)c3)cnn2-c2ccc(F)cc2)CC1 the results were S2 tox inactive, TDP1 cell noCPT 13µM*, ATXN2 expr inh 1%, DT40 TDP1 CPT inconclusive, HepG2 viability 3% and TGFb inhibitor 1%.
`CCOC(=O)[C@]12CCC=C1N(Cc1cccc3ccccc13)C(=O)[C@H](CC(=O)NCC1CCCCC1)C2` gave S2 tox inconclusive, TDP1 cell noCPT 21µM*, ATXN2 expr inh -27% and DT40 TDP1 CPT 23µM*.
`Cc1ccc(CNS(=O)(=O)c2ccc3c(c2)CCN3S(C)(=O)=O)cc1` gave S2 tox inactive, TDP1 cell noCPT inconclusive, ATXN2 expr inh -13%, DT40 TDP1 CPT inconclusive, HepG2 viability 2% and TGFb inhibitor -3%.
`CC(=O)N[C@@H]([C@@H](O)[C@H](O)[C@H](O)CO)[C@@H](O)CC(=O)C(=O)O` gave TDP1 cell noCPT -1% and DT40 TDP1 CPT 15%.
Screening Cc1ccc(S(=O)(=O)N(C)c2ccc(OCC(=O)Nc3ccc(C(=O)N(C)C)cc3)cc2)cc1C returned S2 tox inconclusive, TDP1 cell noCPT 18µM*, ATXN2 expr inh 0%, DT40 TDP1 CPT inconclusive, HepG2 viability 1% and TGFb inhibitor 4%.
`Cc1ccc(NC(=O)CCNC(=O)N2CC(=O)Nc3ccccc32)cc1Cl` gave S2 tox inactive, TDP1 cell noCPT 1%, DT40 TDP1 CPT -21%, HepG2 viability -4% and TGFb inhibitor -13%.
Screening Cn1c(SCc2ccc(Br)cc2)nc2ccccc2c1=O returned S2 tox inactive, TDP1 cell noCPT 12µM*, ATXN2 expr inh -8%, DT40 TDP1 CPT inconclusive, HepG2 viability -2% and TGFb inhibitor inconclusive.
Screening Cc1ccc(NC(=O)CSc2nc3n[nH]c(C)c3c(=N)n2-c2ccccc2C)cc1C returned S2 tox inactive, TDP1 cell noCPT inconclusive, ATXN2 expr inh -15%, DT40 TDP1 CPT -28%, HepG2 viability -40% and TGFb inhibitor -15%.
Screening C[C@@H]1C(=O)NC2=Nc3cccc(Cl)c3CN21 returned TDP1 cell noCPT -29% and DT40 TDP1 CPT -27%.
